# Reference: PubChem BioAssay AID1875 (Broad Institute, 2009)
# Among all 300,000 compounds or so, about 65 (0.02%) were called active.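 Rule for the calls: active = lowest replicate activity score at least 50, where 100 means six control SD above control mean; inconclusive = lowest score under 50 but half or more replicates reach 50; inactive = the rest.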 This excerpt belongs to a sample that is enriched for actives.
# Test: polyadenylation inhibitors in yeast reporter cells, primary screen, luminescence, S. cerevisiae (AID 1875);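 note: yeast exposed to compound for 9 h at 30 °C; higher score means more reporter readthrough which indicates perturbed polyadenylation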
# Conditions: S. cerevisiae SKY197-pL101 polyadenylation reporter, beta-gal luminescence; at 12 µM; active compounds read high; efflux-impaired pdr1/pdr3 knockout yeast; score 100 = 6 SD above DMSO
row,Compound,activity score
1,Cc1ccc(CNC(=O)C2CCN(S(=O)(=O)c3ccc4nc5c(c(C(=O)O)c4c3)CC(C)CC5)CC2)cc1 (stereo not given),-6.73% (inactive)
2,COCCCNC(NC(=O)c1ccc(C)cc1)C(Cl)(Cl)Cl (stereo not given),8.69% (inactive)
3,COc1ccc(C2/C=C\CN(S(=O)(=O)c3cccs3)CC(=O)N2Cc2ccc(F)cc2)cc1 (stereo not given),1.94% (inactive)
4,CC(C)CCNC(=O)c1cccnc1Sc1ccccc1,-10.2% (inactive)
5,CCOC(=O)c1nn(-c2ccccc2F)c2nc(Nc3ccccc3)cc(=O)n12,-12.8% (inactive)
6,COc1ccccc1OCC(=O)Nc1ccccc1C(=O)NC1CC1,-4.06% (inactive)
7,NC(N)=Nc1nc2ccc(Br)cc2c(=O)[nH]1,11.2% (inactive)
8,COc1cccc(-n2c(=S)sc3c(=O)n(-c4ccccc4C)c(SCC(=O)O)nc32)c1,27.3% (inactive)
9,CC(=O)Nc1cccc(OCC(=O)/C=C2\N(C)c3ccccc3C2(C)C)c1,-11.1% (inactive)
10,COC(=O)c1ccccc1NC(=O)C1CCN(C(=O)N2CCOc3ccccc32)CC1,8.38% (inactive)
11,CCc1ccc2nc3sc(C(=O)Nc4nnc(CC)s4)c(N)c3cc2c1,34.8% (inactive)
12,Cc1ccc(CS(=O)(=O)CCC(=O)NCc2ccc(F)cc2)cc1,-0.106% (inactive)
13,CCn1cc(CN2CCC(C(=O)Nc3cccc(-c4cccc(Cl)c4)c3)CC2)c(C)n1,3.2% (inactive)
14,COc1ccccc1C(=O)NNC(=O)CCN1C(=O)/C(=C\c2ccccc2)SC1=S,-4.37% (inactive)
15,COc1ccccc1OCc1ccc(C(=O)NC(C)c2ccccc2)o1 (stereo not given),9.72% (inactive)
16,COC(=O)CSc1ccc2nnc(CCNS(=O)(=O)c3ccc(C)cc3)n2n1,6.76% (inactive)
17,CCNC(=O)CC1C(=O)N(c2ccc(OC)cc2)C(=O)N1CCOC (stereo not given),13.9% (inactive)
18,COc1ccc(S(=O)(=O)c2c[nH]c(=S)[nH]c2=O)cc1Cl,11.8% (inactive)
19,CCN(CC)Cc1c(C(=O)N/N=C/c2cccc(OCc3ccc(F)cc3)c2)nnn1-c1nonc1N,-15.4% (inactive)
20,N#Cc1ccc(S(=O)(=O)NCC(=O)OCC(=O)NCCc2ccccc2)cc1,3.63% (inactive)
21,CC(C)COP(=O)(c1ccc(N(C)C)cc1)C(Nc1ccccc1)c1cccnc1 (stereo not given),9.1% (inactive)
22,Nc1c(C(=O)c2cccs2)sc2nsc(SCCN3CCCCC3)c12,-10.6% (inactive)
23,COc1ccc(OC)c(NC(=O)CSc2nc(-c3ccccc3)cc(=O)[nH]2)c1,-4.65% (inactive)
24,O=C(NC(=S)Nc1cccc2c(O)cccc12)c1cccc(Br)c1,-27% (inactive)
25,COc1ccc(N2CCN(CCNC(=O)c3nnc(Cc4c(F)cccc4Cl)o3)CC2)cc1,-12.7% (inactive)
